Measured values as given in ChEMBL document CHEMBL3988442, “University of Dundee, Small-Polar-MMV Screening Library” (2021).
The whole screen tested about 48,000 compounds, of which about 13,000 (27%) showed an effect of 50% or more. This is one part of the list.

Each molecule was assayed on Wolbachia pipientis (assay: Anti-Wolbachia Cell-Based Screen). Conditions: 5 µM.
Assay type: functional
Parameters: scale not given: in the data most compounds retested in dose-response had high values

| SMILES | Percent Effect [%] |
| --- | --- |
| COCCn1c2c(ccc1=O)CCN(C(=O)Cc1cccs1)CC2 | 99.02 |
| COc1ccc(CN2C[C@@H]3CCCO[C@@H]3[C@H](NC(=O)CC3CC3)C2)cc1 | -5.236 |
| CC(Nc1cccc(COCc2ccco2)c1)C(=O)NC(N)=O (stereo unspecified) | 118 |
| O=C(c1cnccn1)N1CCn2cnc(COCC3CC3)c2C1 | -16.54 |
| CC(=O)N1CCO[C@@H]2CN(S(=O)(=O)c3ccc(F)cc3)CC[C@@H]2C1 | 115.5 |
| O=C(c1cc(-n2cccn2)ccc1Cl)N1CCCC(N2CCCC2)C1 (stereo unspecified) | 114.1 |
| CCN(C(=O)CCn1cccn1)C1CC1 | 0.4672 |
| c1ccc2c(N3CCCC3Cn3cccn3)ncnc2c1 (stereo unspecified) | -8.877 |
| CCS(=O)(=O)NCCCNC(=O)N(C)C(C)c1ccccn1 (stereo unspecified) | -6.07 |
| CCc1nc(C2CCCN(C(=O)c3c(C)noc3C)C2)no1 (stereo unspecified) | 106.3 |
| Cc1ccc(CN(Cc2ccccn2)C(=O)CCC2CCCN(C)C2)s1 (stereo unspecified) | -9.083 |
| CS(=O)(=O)Cc1ccc(CNC(=O)c2cccnc2O)cc1 | 12.39 |
| CN(C)CCNc1ccc(-c2nc(COc3ccccc3)no2)cn1 | -0.8633 |
| CCCN1CC2(CCN(C)CC2)CC1C(=O)NCCn1cc(C)cn1 (stereo unspecified) | 2.434 |
| Cc1ccc(-c2cc(C(=O)NCCN3CCOCC3)n[nH]2)s1 | 2.618 |
| Cc1cc(N2C[C@H](C3CC3)[C@@H](N)C2)nc(N2CCCCC2)n1 | 11.86 |
| c1cc(CNCc2ccnc(N3CCCC3)c2)c2c(c1)OCO2 | -29.77 |
| CC(=O)c1c(N(C)C)ccnc1C(F)(F)F | -9.795 |
| CCC(=O)N1CCC(Cc2nccnc2Nc2ccccn2)CC1 | 7.091 |
| CN(C)c1nc2c(c(N3CCC(O)CC3)n1)CN(CC(C)(C)C)CC2 | 3.405 |
| O=C(N1CCCC1)N1CCn2c(Cn3cccn3)cnc2C1 | 0.9982 |

| SMILES | Percent Effect [%] |
| --- | --- |
| Cc1c(NCc2cccnc2)cccc1C(=O)N1CCC(N(C)C)C1 (stereo unspecified) | 115.4 |
| Cn1c(=O)n(C)c2nc(Br)c(CC(=O)c3ccccc3)n2c1=O | 113.8 |
| CCn1c(C2CCNCC2)nn(CCn2cncn2)c1=O | 89.88 |
| FC(F)(F)C1CN(Cc2cnc3c(-c4ccccc4)cnn3c2)CCO1 (stereo unspecified) | 27.88 |
| Cc1ccc(CN2CCCC(c3nnc(CN4CCCC4)n3C)C2)s1 (stereo unspecified) | 10.41 |
| CCCn1nc(-c2nc(COc3ccccc3)no2)ccc1=O | -3.247 |
| CCN(C(=O)NCCc1cccc(F)c1F)C(C)CS(C)(=O)=O (stereo unspecified) | 8.569 |
| CN(Cc1cc(F)ccc1F)CC(C)(CO)CO | 17.08 |
| CCS(=O)(=O)CCSc1ccc(Br)cc1 | 61.96 |
| CC(C)Oc1cc(N2CCC(C(N)=O)CC2)nc(N)n1 | 11.1 |
| Cc1nc(Nc2ccc(Cl)cn2)sc1C(=O)NCCCN1CCCCC1 | -4.658 |
| CCS(=O)(=O)N1CC(c2nc(-c3ccncc3)no2)C1 | -18.6 |
| CNC(=O)[C@H]1CO[C@H]2CCN(c3ncc(F)cn3)C[C@H]2C1.O=C(O)C(F)(F)F | 80.41 |
| CC(COc1ccccc1F)NC(=O)N[C@@H]1C=C[C@H](CO)C1 (stereo partly specified) | -7.056 |
| COCCN1CCC(c2nc3c([nH]2)CC(C)(C)CNC3=O)CC1 | -9.725 |
| Cc1nn(C)c(C)c1CC(C)NC(=O)NCc1ccoc1C (stereo unspecified) | -1.757 |
| Cn1ccnc1C(O)c1ccccc1N1CCN(Cc2cccs2)CC1 (stereo unspecified) | 123.9 |
| CCN(CCCc1ccccc1C)S(C)(=O)=O | 5.478 |
| CN(C(=O)c1cccc(C(=O)NS(C)(=O)=O)c1)c1ccccc1 | -9.633 |
| Cc1nc(C)n(C2CCCN(C(=O)c3ccc(F)cc3F)C2)n1 (stereo unspecified) | 4.826 |
| CSc1ccc(C(O)CNS(=O)(=O)C2CC2)cc1 (stereo unspecified) | 2.179 |

| SMILES | Percent Effect [%] |
| --- | --- |
| O=C(NCC1CCS(=O)(=O)C1)Nc1ccccn1 (stereo unspecified) | 11.69 |
| Cc1nsc(NC(=O)N2CCN(Cc3ccc(F)cc3)C(=O)C2)n1 | 3.543 |
| CCNC(=O)NC(=O)CNC(C)(CC)c1nc(C)cs1 (stereo unspecified) | 6.164 |
| CCc1cccc(C)c1NC(=O)C1CC(=O)N(Cc2ccccn2)C1 (stereo unspecified) | 16.74 |
| c1ccc(-c2nc3c(c(NCCn4cccc4)n2)CCNCC3)nc1 | -2.581 |
| COCC1c2c(cnn2C)CCN1C(=O)c1cc(C)on1.O=C(O)C(F)(F)F (stereo unspecified) | 103.5 |
| CC(C)C1CN(S(=O)(=O)N(C)C)CCCN1Cc1ccc(F)cc1 (stereo unspecified) | 3.4 |
| CC(C)c1nc(C2CCCN2CCc2ccncc2)no1 (stereo unspecified) | -3.016 |
| Cc1nc(CN2CC3(CCN(c4ncc(F)cn4)C3)CC2=O)cs1.O=C(O)C(F)(F)F (stereo unspecified) | 22.92 |
| COc1cccc(N2CCN(C(=O)c3ccc(=O)n(C)c3)CC2)c1 | -5.711 |
| CN1CCN(c2ccc(NS(=O)(=O)c3ccc(Cl)s3)cc2C(=O)O)CC1 | 118.1 |
| COCCC(=O)N1CCC(c2cc(O)n(C)n2)C1 (stereo unspecified) | 94.23 |
| Cc1cc(C(F)F)nn1C(C)C(=O)NCc1nccn1C (stereo unspecified) | 129.1 |
| COCC1CN(C(=O)Nc2cc(Cl)ccc2F)CCO1 (stereo unspecified) | -13.77 |
| Cc1nn(CCO)c(C)c1CNC1CCCCc2ccccc21 (stereo unspecified) | 2.659 |
| C1CN(CC2CCOCC2)Cc2c(COCC3CC3)nnn2C1.O=C(O)C(F)(F)F | 2.92 |
| CN(Cc1cc2n(n1)CCN(C(=O)[C@H]1CCCO1)C2)Cc1nccs1 | 100.4 |
| Cc1ccc(S(=O)(=O)Nc2ccc(-n3nnn(C)c3=O)cc2)cc1 | 8.508 |
| Cn1cc(CCNCC2CNc3ccnn3C2)cn1 (stereo unspecified) | -8.259 |
